Screens: PubChem, National Center for Advancing Translational Sciences (NCATS)
BAZ2B inh = BAZ2B (human) inhibition; AID 504333; Q9UIF8; Potency, µM (top dose mostly 114 µM), without a hit: at the top dose activity change, negative = inhibition, hits mostly inhibitors; 360,000 compounds, 4.4% hits; AlphaScreen BAZ2B-H3K14Ac peptide displacement; also: potency is read from the fitted curve at half-maximal effect; % is scaled to controls: 0 for no effect and ±100 for the full control effect; nearly all actives have a fitted effect of over 60% in size
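AlphaScreen luminescence quantifies BAZ2B engagement of H3K14Ac peptide; the protein and biotinylated peptide are both at 50 nM final, buffer PBS pH 7.4 with 0.01% Tween-20, all steps at room temperature.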
HP1b binding inh = HP1-beta chromodomain-methylated histone interaction inhibition. AlphaScreen HP1-beta / biotin-H3K9me3 peptide binding. Potency, µM (top dose mostly 114 µM), for the others: top-dose activity change, negative = inhibition, usual class: inhibitors. 390,000 compounds, 0.56% hits. P83916. AID 540317; also: potency is read from the fitted curve at half-maximal effect; nearly all actives have a fitted effect of over 70% in size
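AlphaScreen: HP1-beta (50 nM) preformed 30 min with biotin-H3(1-18)K9me3 peptide (50 nM) in PBS pH 7.4, 0.01% Tween-20. Compound added for 30 min at RT, then streptavidin donor/nickel chelate acceptor beads (10 ug/mL) for 30 min.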
PLK1 PBD inh = inhibitors of human PLK1 polo-box domain binding; Potency, µM, without a hit: max response, negative = inhibition, hits mostly inhibitors; 360,000 compounds, 2.8% hits; AID 720504; Plk1 PBD binding of FITC phosphopeptide, fluorescence polarization; P53350; also: potency is read from the fitted curve at half-maximal effect; series mostly up to about 57 µM; % is scaled to controls: 0 for no effect and ±100 for the full control effect; nearly all actives have a fitted effect of over 65% in size
G9a inh = inhibitors of human histone lysine methyltransferase G9a; Q96KQ7; G9a H3K9 monomethylation, AlphaScreen, 2 h; Potency, µM (titrated, usually from 102 µM), for inactives: at the top dose activity, negative = inhibition, most hits filed as inhibitors; 350,000 compounds, 8.8% hits; also: potency is read from the fitted curve at half-maximal effect; % is scaled to controls: 0 for no effect and ±100 for the full control effect; nearly all actives have a fitted effect of over 75% in size
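G9a (20 nM) preincubated 15 min RT with compounds, then 500 nM biotinylated H3K9 peptide and 20 uM SAM added; 2 h RT reaction. Monomethyl-H3K9 product detected by AlphaScreen with anti-H3K9me1 antibody, streptavidin donor and anti-rabbit IgG acceptor beads.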
JMJD2A Tudor inh = JMJD2A Tudor domain (human) inhibition; O75164; AlphaScreen JMJD2A-Tudor / H3K4me3 peptide binding; Potency, µM (highest dose often 114 µM), without a hit: at the highest dose activity change, negative = inhibition, most hits filed as inhibitors; 390,000 compounds, 4.4% hits; AID 504339; also: potency is read from the fitted curve at half-maximal effect; % is scaled to controls: 0 for no effect and ±100 for the full control effect; nearly all actives have a fitted effect of over 50% in size
PI5P4K alpha inh = inhibitors of human PI5P4K alpha; P48426; PI5P4Kalpha enzyme, ADP-Glo luminescence, 60 min; hits give low values; max response, %; 330,000 compounds, 1.2% hits; AID 652105; active = max response of -50% or lower; inconclusive = between -30% and -50%; inactive = -30% or higher; also: value at the top dose of about 77 µM; % is scaled to controls: 0 for no effect and ±100 for the full control effect
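Quantitative HTS of the MLSMR library against PI5P4Kalpha with substrate. ATP added last at 5 microM final; room temperature, 60 minutes. Remaining ATP depleted, ADP converted and read as luminescence.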
* hit, by the source's call; [ ] = dose if it differs, or a comment. The list is not random: actives were taken first. Their share in the collection is about 12%. Unless noted, calls follow the shape of the dose curve; as a rule, active = well fitted curve in the direction sought with a large enough effect; inconclusive = small, poorly fitted or top-dose-only effect, or another doubt; inactive = no such curve, though single readings can be large; an effect the other way counts as inactive or inconclusive.

Screening COC(=O)c1ccc(NC(=S)NCc2ccco2)cc1 returned BAZ2B inh inconclusive, HP1b binding inh 10%, PLK1 PBD inh -14%, G9a inh 50µM*, JMJD2A Tudor inh -21% and PI5P4K alpha inh -1.
`CCOC(=O)c1ccc(NC(=S)NCCCn2ccnc2)cc1` gave BAZ2B inh 56µM*, HP1b binding inh 38%, PLK1 PBD inh -7%, G9a inh inconclusive, JMJD2A Tudor inh -26% and PI5P4K alpha inh 5.
`CCOc1ccc(-c2nnc(SCC(=O)Oc3ccccc3)o2)cc1` gave BAZ2B inh inconclusive, HP1b binding inh 12%, G9a inh -34%[59 µM] and JMJD2A Tudor inh -17%.
`N#CCCn1c(=O)c(-c2ccccc2)nc2cnc(OCc3ccccc3)nc21` gave G9a inh 2%[12.7 µM].
Screening COc1ccc(-n2cc(C(=O)NCCc3ccc(C)cc3)c3ccccc3c2=O)cc1 returned BAZ2B inh inconclusive, HP1b binding inh 12%, G9a inh inconclusive and JMJD2A Tudor inh inconclusive.
Screening COc1ccc(CNCc2ccc(OC)c3ccccc23)cc1 returned BAZ2B inh inconclusive, HP1b binding inh -17%, PLK1 PBD inh -1%, G9a inh -18%, JMJD2A Tudor inh inconclusive and PI5P4K alpha inh 0.
For CC1CCc2nc3ncn(Cc4ccccc4C#N)c(=O)c3cc2C1 (stereo not drawn) the results were BAZ2B inh -2%, HP1b binding inh 22%[57 µM], G9a inh 7%[59 µM] and JMJD2A Tudor inh -13%.
For Cn1c(O)c(N=Nc2ccccc2)c2ccccc21 the results were BAZ2B inh -8%, HP1b binding inh 1%, PLK1 PBD inh inconclusive, G9a inh 22µM*, JMJD2A Tudor inh -11% and PI5P4K alpha inh 3.
Screening CCCOC(=O)N1CCN(/[N+]([O-])=N/Oc2ccc([N+](=O)[O-])cc2[N+](=O)[O-])CC1 returned HP1b binding inh 3% and JMJD2A Tudor inh inconclusive.
Screening CCC(C)NC(=O)C1CCN(S(=O)(=O)c2ccc3c(ccn3CC)c2)CC1 (stereo not drawn) returned BAZ2B inh -2%, HP1b binding inh 27%[57 µM], G9a inh 0%[59 µM] and JMJD2A Tudor inh 4%.
For O=S(=O)(CC=CCS(=O)(=O)c1ccccc1)c1ccccc1 the results were HP1b binding inh 1%, PLK1 PBD inh -21%, JMJD2A Tudor inh -13% and PI5P4K alpha inh -4.
COc1cccc(C=Nc2ccc(N3CCOCC3)cc2)c1O was read as BAZ2B inh -35%, HP1b binding inh 13%, PLK1 PBD inh -15%, G9a inh inconclusive, JMJD2A Tudor inh -21% and PI5P4K alpha inh 5.
Screening Cn1c(=O)c(-c2ccccc2)nc2cnc(N3CCOCC3)nc21 returned G9a inh 15%[0.501 µM].
`COc1ccc2[nH]cc(C(=O)CNc3nc(C)cs3)c2c1` gave BAZ2B inh 50µM*, HP1b binding inh -1%, PLK1 PBD inh -19%, G9a inh inconclusive, JMJD2A Tudor inh -5%[11.4 µM] and PI5P4K alpha inh 6.
For OC(c1cccc(Cl)c1)c1nccc2ccccc12 (stereo not drawn) the results were BAZ2B inh -31%, HP1b binding inh 39%, PLK1 PBD inh -8%, G9a inh 40µM*, JMJD2A Tudor inh -30% and PI5P4K alpha inh 0.
